ATXN viability = reduces viability in counter-screen for ATXN expression inhibitors | S2 cells (HEK-293 line with an ATXN2-luciferase reporter) viability, CellTiter-Fluor protease fluorescence, 24 h | Potency, µM (top dose mostly 56.7 µM), actives largely listed as cytotoxic | 400,000 compounds, 0.49% hits | AID 651635; note: nearly all actives have a fitted effect of over 40% in size
ATXN2 expr inh = ATXN2 expression inhibition. AID 1745845. HEK-293 ATXN2-luciferase reporter, luminescence, 24 h. Potency, µM (doses to about 57 µM), for inactives: at the highest dose activity change, negative = inhibition, actives largely listed as inhibitors. 360,000 compounds, 0.72% hits; note: % is set by controls: 0 for no effect and ±100 for the full control effect; nearly all actives have a fitted effect of over 55% in size
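qHTS (up to 57 uM final) was run with 24 h compound exposure of reporter cells at 37 °C. Each well was multiplexed: SteadyGlo luminescence measured ATXN2-luciferase expression after a fluorogenic Gly-Phe-AFC viability readout (25 uM final).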
HepG2 tox-1 = kills HepG2 cells in TGF-b inhibitor counter-screen; HepG2 CAGA-GFP viability, ATP luminescence, 18 h; Potency, µM (highest dose often 46.1 µM), without a hit: top-dose activity change, negative = cytotoxicity, most hits filed as cytotoxic; 410,000 compounds, 0.76% hits; AID 588856
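CellTiter-Glo luminescence gave cytotoxicity after 18 hours at 37 degrees C. The cells were HepG2 CAGA-GFP in 1% FBS DMEM, stimulated with 500 pg/mL TGF-beta after compound addition. %Activity was normalised to no-cell wells (complete cell-killing) and DMSO (no toxicity), and curves were fitted and classified.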
KB-3-1 cytotox = kills parental KB-3-1 adenocarcinoma cells; KB-3-1 viability, CellTiter-Glo ATP luminescence, 72 h; Potency, µM (highest dose often 46.1 µM), usual class: cytotoxic; 400,000 compounds, 1.4% hits; note: % is set by controls: 0 for no effect and ±100 for the full control effect; nearly all actives have a fitted effect of over 60% in size
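KB-3-1 parental drug-naive adenocarcinoma cells in DMEM/10% FBS, incubated 72 h at 37 C with pin-transferred compounds across a concentration series. Viability by CellTiter-Glo luminescence; concentration-response curves fitted after normalization.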
KB-V1 MDR tox = KB-V1 MDR subline cytotoxicity | 400,000 compounds, 3.4% hits | KB-V1 MDR cells viability, CellTiter-Glo, 72 h | AID 1347076 | Potency, µM (titrated, usually from 46.1 µM), actives largely listed as cytotoxic; note: % is set by controls: 0 for no effect and ±100 for the full control effect; nearly all actives have a fitted effect of over 60% in size
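Cytotoxicity toward P-gp-expressing KB-V1 cells was determined as loss of CellTiter-Glo luminescence after 72 h at 37 degrees C. Compounds were tested in quantitative HTS format across a concentration range, with curves fitted to normalized data.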
TGFb inhibitor = inhibitors of TGF-b signaling. HepG2 CAGA-GFP TGF-b/SMAD3 reporter, GFP fluorescence, 18 h; TGF-beta stimulated, 500 pg/mL final. Potency, µM (highest dose often 46.1 µM), without a hit: top-dose activity, negative = inhibition, usual class: inhibitors. 410,000 compounds, 1.2% hits. AID 588855; note: % is set by controls: 0 for no effect and ±100 for the full control effect; nearly all actives have a fitted effect of over 65% in size
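Smad-responsive CAGA-GFP expression was quantified in HEPG2 cells exposed to compounds and 500 pg/mL final TGF-beta for 18 h at 37 degrees C; unstimulated wells defined full inhibition.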
TGFb confirm = confirmation of TGF-b signaling inhibitors in HepG2 reporter cells; AID 720534; 1,600 compounds, 63% hits; shares compounds with TGFb inhibitor; HepG2 CAGA-GFP TGF-b reporter, GFP fluorescence, 18 h; cells stimulated with TGF-beta, 500 pg/mL; Potency, µM (series often up to 46.1 µM), without a hit: top-dose activity, negative = inhibition, most hits filed as inhibitors; note: % is set by controls: 0 for no effect and ±100 for the full control effect; nearly all actives have a fitted effect of over 65% in size
HepG2 tox-2 = counter-screen for TGF-b inhibitors: cytotoxicity in HepG2 cells. shares compounds with TGFb inhibitor. HepG2 CAGA-GFP viability, ATP luminescence, 18 h; cells stimulated with TGF-beta, 500 pg/mL. Potency, µM (doses to about 46.1 µM), for inactives: at the top dose activity, negative = cytotoxicity, hits mostly inhibitors. 1,600 compounds, 27% hits. AID 720535; note: % is set by controls: 0 for no effect and ±100 for the full control effect; nearly all actives have a fitted effect of over 70% in size
TGFb CCL64 inh = orthogonal confirmation of TGF-b inhibitors in CCL64 cells; shares compounds with TGFb inhibitor; CCL64 CAGA-GFP reporter, TGF-b stimulated, GFP fluorescence, 18 h; Potency, µM (series often up to 46.1 µM), for inactives: at the highest dose activity, negative = inhibition, actives largely listed as inhibitors; 1,600 compounds, 41% hits; note: nearly all actives have a fitted effect of over 65% in size
COP TGFb inh = blocks TGF-b signaling in HepG2 COP reporter. shares compounds with TGFb inhibitor. 1,600 compounds, 3% hits. HepG2 COP-GFP TGF-b reporter, GFP fluorescence, 18 h; cells stimulated by added recombinant TGF-beta. Potency, µM (highest dose often 46.1 µM), inactives show at the highest dose activity, negative = inhibition, usual class: inhibitors; note: nearly all actives have a fitted effect of over 70% in size
An asterisk follows results filed as active; i = inactive; ? = inconclusive; . = not tested or not shown; [ ] = dose if it differs, or a comment. Only some compounds are listed: those with a hit (about 5.9% of all), similar ones and a draw of the others. Calls come from the whole dose curve; as a rule, active = well fitted curve in the direction sought with a large enough effect; inconclusive = small, poorly fitted or top-dose-only effect, or another doubt; inactive = no such curve, though single readings can be large; an effect the other way counts as inactive or inconclusive. Potency is the fitted concentration of half-maximal effect.

SMILES	ATXN viability	ATXN2 expr inh	HepG2 tox-1	KB-3-1 cytotox	KB-V1 MDR tox	TGFb inhibitor	TGFb confirm	HepG2 tox-2	TGFb CCL64 inh	COP TGFb inh
CCOc1ccccc1OCC(=O)Nc1nc2ccccc2[nH]1	i	1.8%	-16.9%	i	?	0.0%	.	.	.	.
O=C(CSc1nnc(CCc2ccccc2)n1-c1ccc(Cl)cc1)NCc1ccccc1	i	3.4%	-9.5%	i	?	11.2µM*	?	-23.2%	?	-3.0%
COc1cc(/C=C2\COC/C(=C\c3cc(OC)c(OC)c(OC)c3)C2=O)cc(OC)c1OC	?	3.16µM*	3.55µM*	?	?	0.631µM*	1.3µM*	1.3µM*	1.3µM*	51.8%
N#CC(c1cccc(Cl)c1)c1ccc2c(C(F)(F)F)cc(C(F)(F)F)nc2n1 (stereo not drawn)	5.62µM*	2.51µM*	-48.7%	?	0.92µM*	1.26µM*	0.366µM*	1.3µM*	1.16µM*	15.5%
NC(c1csc(NC(=O)Nc2ccc(OC(F)(F)F)cc2)n1)C1CCCCC1 (stereo not drawn)	?	?	7.94µM*	?	?	8.91µM*	?	18.4µM*	20.6µM*	?
CC(C)C[C@@H](CN1CCCC1CN1C(=S)NC[C@@H]1Cc1ccc(O)cc1)N1C[C@H](Cc2ccc(O)cc2)N(CC2CCCCCC2)C1=S (stereo partly drawn)	28.2µM*	?	-110.6%	?	?	5.62µM*	20.6µM*	?	13µM*	?
O=C(Nc1cc(Sc2ccccn2)cc([N+](=O)[O-])c1)c1cccc(F)c1	?	-10.4%	-17.7%	13µM*	13µM*	11.2µM*	10.3µM*	?	13µM*	77.3%
Nc1cc2nn(-c3ccccc3)nc2cc1Cl	i	62.7%[11.3 µM]	-45.4%	i	?	2.24µM*	3.26µM*	1.84µM*	16.1%	68.7%
COc1ccc(-c2nc(SCC(=O)NC3CCCC3)c(-c3ccccc3)[nH]2)cc1OC	.	.	-19.3%	i	i	?	.	.	.	.
COCCN=C1N[C@@H](c2ccc(Br)cc2)C(C(=O)OC)=C(C)N1Cc1ccccc1	?	?	-72.5%	i	i	10µM*	?	?	?	61.8%
O=C(Nc1cc(C(F)(F)F)ccc1Cl)c1cc(-c2cccs2)nc2ccccc12	i	14.3%	-8.5%	i	i	-21.9%	.	.	.	.
Fc1ccc(-c2csc3ncnc(N4CCc5ccccc5C4)c23)cc1	?	-14.6%	-29.9%	i	?	17.8µM*	16.4µM*	?	?	20.1%
COc1ccccc1CNS(=O)(=O)c1ccc2c(c1)CC(C)N2C(=O)C1CCC1 (stereo not drawn)	i	-17.8%	-14.9%	?	?	14.1µM*	18.4µM*	-19.0%	-23.5%	13.3%
O=C(COc1ccccc1)N[C@@H]1c2ccccc2CC[C@H]1OCc1ccccc1	i	-36.5%	-23.0%	i	i	15.8µM*	?	?	18.4µM*	35.8%
COc1cccc(OC)c1OCCCN1CCOCC1	i	-16.4%	-16.3%	i	i	2.2%	.	.	.	.
O=S(=O)(c1ccc2nc(SCc3ccc(Cl)cc3)[nH]c2c1)N1CCOCC1	i	-20.9%	-18.9%	i	i	10µM*	11.6µM*	-23.4%	?	20.0%
CCOc1cc(/C=C2\COc3ccccc3C2=O)cc(Br)c1OCC(=O)N(C)C	.	22.4µM*	12.6µM*	?	?	3.55µM*	16.4µM*	?	14.6µM*	?
O=C(O)c1ccc(NC2=C/C(=N/S(=O)(=O)c3ccccc3)c3ccccc3C2=O)cc1	.	35.5µM*	3.98µM*	18.4µM*	?	5.62µM*	6.51µM*	18.4µM*	11.6µM*	?
CCOC(=O)c1ccc(-n2[nH]c(-c3ccccc3)cc2=O)cc1	i	?	10µM*	?	?	?	16.4µM*	?	?	45.2%
Cc1cncn1CCc1nc2c3ccccc3nc(SCC(=O)Nc3ccccc3F)n2n1	?	-10.4%	-29.9%	i	i	14.1%	.	.	.	.
O=S(=O)(/N=C/c1ccccc1O)c1cccs1	i	-7.7%	-20.2%	?	i	-5.9%	.	.	.	.
CCc1nc2ccc(C(=O)NCc3cccs3)cn2c1N(CC)Cc1cccc(Br)c1	?	?	-27.1%	?	?	11.2µM*	18.4µM*	?	?	53.5%
O=[N+]([O-])c1ccc2[nH]c3nc4ccccc4nc3c2c1	i	.	1.3%	i	i	24.5%	.	.	.	.
COc1ccccc1NS(=O)(=O)c1cc(NC(=O)CCC(=O)c2cccs2)ccc1Cl	i	-7.1%	-16.5%	i	i	-18.9%	.	.	.	.
COc1ccc(OC)c(NS(=O)(=O)c2ccccc2)c1	.	.	-6.5%	i	i	25.6%	.	.	.	.
Cc1ccnc(Nc2nc(-c3sc(C)nc3C)cs2)c1	?	-23.9%	3.16µM*	?	?	6.31µM*	9.2µM*	7.31µM*	?	-3.9%
CC1=Nc2ccccc2/C1=C\c1sc(Nc2ccc(C)cc2)nc1O	?	-3.9%	-2.9%	?	1.46µM*	11.2µM*	5.17µM*	?	5.17µM*	16.8%
CCc1ccccc1NC(=O)Cn1c(=O)n(Cc2ccc(OC)cc2)c(=O)c2oc3ccccc3c21	.	.	-4.8%	.	.	-0.2%	.	.	.	.
O=C1C=C(N2CCN(c3ccccn3)CC2)C(=O)c2c(O)ccc(O)c21	?	?	-92.1%	?	14.6µM*	7.08µM*	4.61µM*	9.2µM*	?	-9.5%
O=S(=O)(Nc1ccccc1)c1ccc(-c2cnc(C3CC3)o2)cc1	i	.	-47.0%	?	?	?	.	.	.	.

Compound activity: PubChem BioAssay, National Center for Advancing Translational Sciences (NCATS)
